Test results taken from PubChem BioAssay (EPA / NIEHS).
Calls of active or inactive are those of the source. The calls were made as follows: active = hit-call score of the fitted dose curve at least 0.9, where 1 is the maximum; inactive = score below 0.9.

Experiments:
Settings in all cases: mRNA level, 48 h; actives raise or lower the signal
[1] = read-out: MYC, MYC (gene 4609); test: LTEA_HepaRG_MYC: Life Technologies and Expression Analysis (LTEA) Assay for MYC using HepaRG (AID 2283518)
In short: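 MYC transcript changes, up or down relative to 0.5% DMSO, from TaqMan qRT-PCR normalized to three housekeeping genes. Human HepaRG cultures received chemicals for 48 h at eight half-log concentrations up to 100 uM, in duplicate.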

[2] = read-out: matrix metalloproteinase-3 (MMP3), MMP3 (gene 4314); test: LTEA_HepaRG_MMP3: Life Technologies and Expression Analysis (LTEA) Assay for matrix metalloproteinase-3 (MMP3) using HepaRG (AID 2283519)
In short: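 qRT-PCR read-out of MMP3 mRNA (normalised to three housekeeping genes) in HepaRG liver cells after 48 h chemical exposure; 8-point half-log series, top 100 uM, 0.5% DMSO vehicle. Bidirectional curve fitting against DMSO baseline.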

[3] = read-out: Paternally Expressed 10 (PEG10), PEG10 (gene 23089); test: LTEA_HepaRG_PEG10: Life Technologies and Expression Analysis (LTEA) Assay for Paternally Expressed 10 (PEG10) using HepaRG (AID 2283520);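 as to AC50: PEG10 transcript by qRT-PCR normalised to ACTB GAPDH and POLR2A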
In short: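 After 48 h exposure of differentiated HepaRG cells (0.5% DMSO vehicle, eight concentrations up to 100 uM, duplicates), PEG10 mRNA was measured by TaqMan qRT-PCR. Values were normalised to endogenous control genes and analysed bidirectionally against vehicle.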

[4] = read-out: Nuclear factor NF-kappa-B p105 subunit (Homo sapiens) (UniProt P19838); test: LTEA_HepaRG_NFKB1: Life Technologies and Expression Analysis (LTEA) Assay for Nuclear Factor Kappa B Subunit 1 (NFKB1) using HepaRG (AID 2283521)
In short: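 Differentiated human HepaRG cells were exposed for 48 h in serum-free induction medium to eight concentrations (top 100 uM, half-log steps, 0.5% DMSO), in duplicate. NFKB1 mRNA was measured by TaqMan qRT-PCR, normalized to ACTB/GAPDH/POLR2A, and fitted bidirectionally against DMSO.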

[5] = read-out: Protein phosphatase 2A (PPP2R4), PTPA (gene 5524); test: LTEA_HepaRG_PPP2R4: Life Technologies and Expression Analysis (LTEA) Assay for Protein phosphatase 2A (PPP2R4) using HepaRG (AID 2283522)
In short: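 Using HepaRG cultures maintained in 0.5% DMSO, chemicals are tested 48 h at up to 100 uM in duplicate. Induction or suppression of PPP2R4 mRNA, measured by qRT-PCR, is fitted bidirectionally against the vehicle baseline.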

[6] = read-out: Phosphatase and tensin (PTEN), PTEN (gene 5728); test: LTEA_HepaRG_PTEN: Life Technologies and Expression Analysis (LTEA) Assay for Phosphatase and tensin (PTEN) using HepaRG (AID 2283523)
In short: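 HepaRG, 48 h exposure, 8-pt half-log series from 100 uM top, 0.5% DMSO vehicle, duplicates. Readout: Fluidigm qRT-PCR of PTEN transcript; housekeeping normalization (ACTB, GAPDH, POLR2A). Gain or loss fitted relative to DMSO baseline.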

[7] = read-out: solute carrier (SLC22A1), SLC22A1 (gene 6580); test: LTEA_HepaRG_SLC22A1: Life Technologies and Expression Analysis (LTEA) Assay for solute carrier (SLC22A1) using HepaRG (AID 2283524)
In short: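 qRT-PCR readout (TaqMan, Fluidigm arrays) of SLC22A1 transcript, normalized to three housekeeping genes; bidirectional curve fit relative to 0.5% DMSO vehicle. Differentiated human HepaRG cells, 48 h chemical exposure, top concentration 100 uM, half-log steps, eight points.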

[8] = read-out: Pyruvate Dehydrogenase Kinase 4 (PDK4), PDK4 (gene 5166); test: LTEA_HepaRG_PDK4: Life Technologies and Expression Analysis (LTEA) Assay for Pyruvate Dehydrogenase Kinase 4 (PDK4) using HepaRG (AID 2283525)
In short: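 HepaRG (human liver line), 48 h chemical exposure, 8-pt half-log CRC top 100 uM, 0.5% DMSO vehicle, duplicates. Readout: TaqMan qRT-PCR of PDK4 mRNA, housekeeping-normalized; gain/loss fit relative to DMSO baseline.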

[9] = read-out: NAD(P)H dehydrogenase [quinone] 1 (NQO1), NQO1 (gene 1728); test: LTEA_HepaRG_NQO1: Life Technologies and Expression Analysis (LTEA) Assay for NAD(P)H dehydrogenase [quinone] 1 (NQO1) using HepaRG (AID 2283526)
In short: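 In this assay, gene expression is read by qRT-PCR after 48 h exposure of HepaRG cells to eight concentrations (max 100 uM, half-log) in 0.5% DMSO. Each chemical runs in duplicate, and activity is scored relative to vehicle.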

[10] = read-out: Nuclear factor erythroid 2-related factor 2 (Homo sapiens) (UniProt Q16236); test: LTEA_HepaRG_NFE2L2: Life Technologies and Expression Analysis (LTEA) Assay for Nuclear factor erythroid 2-related factor 2 (NFE2L2) Transcription Factor using HepaRG (AID 2283527)
In short: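 HepaRG, 48 h dosing, 8-pt half-log series from 100 uM in 0.5% DMSO, duplicates. Read-out: NFE2L2 mRNA by qRT-PCR (ACTB/GAPDH/POLR2A normalization). Bidirectional curve fit vs DMSO baseline.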

[11] = read-out: succinate dehydrogenase complex iron sulfur subunit B (SDHB), SDHB (gene 6390); test: LTEA_HepaRG_SDHB: Life Technologies and Expression Analysis (LTEA) Assay for succinate dehydrogenase complex iron sulfur subunit B (SDHB) using HepaRG (AID 2283528)
In short: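 HepaRG, 48 h exposure, 8-pt half-log series from 100 uM in 0.5% DMSO, duplicates. Readout: SDHB mRNA by Fluidigm qRT-PCR vs housekeeping genes; bidirectional fit relative to DMSO.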

[12] = read-out: solute carrier (SLCO1B1), SLCO1B1 (gene 10599); test: LTEA_HepaRG_SLCO1B1: Life Technologies and Expression Analysis (LTEA) Assay for solute carrier (SLCO1B1) using HepaRG (AID 2283530)
In short: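 SLCO1B1 transcript levels were quantified by TaqMan qRT-PCR using three housekeeping genes for normalization. This followed 48 h chemical exposure (100 uM top, half-log, 8 points, 0.5% DMSO) of HepaRG liver cells, with gain or loss fitted relative to DMSO.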

[13] = read-out: sulfotransferase 2A1 (SULT2A1), SULT2A1 (gene 6822); test: LTEA_HepaRG_SULT2A1: Life Technologies and Expression Analysis (LTEA) Assay for sulfotransferase 2A1 (SULT2A1) using HepaRG (AID 2283531)
In short: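 Expression change of SULT2A1, by qRT-PCR with three housekeeping-gene normalization, was scored bidirectionally versus DMSO. Cells: differentiated HepaRG, dosed in duplicate for 48 h across 8 points, highest 100 µM, half-log dilution, 0.5% DMSO.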

[14] = read-out: Transforming Growth Factor (TGFA), TGFA (gene 7039); test: LTEA_HepaRG_TGFA: Life Technologies and Expression Analysis (LTEA) Assay for Transforming Growth Factor (TGFA) using HepaRG (AID 2283532)
In short: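 qRT-PCR read-out of TGFA transcript, normalized to three housekeeping genes, fitted bidirectionally against 0.5% DMSO baseline. Human HepaRG cultures received chemicals for 48 h at eight half-log concentrations, top 100 uM.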

[15] = read-out: Transforming Growth Factor (TGFB1), TGFB1 (gene 7040); test: LTEA_HepaRG_TGFB1: Life Technologies and Expression Analysis (LTEA) Assay for Transforming Growth Factor (TGFB1) Transporter using HepaRG (AID 2283533)
In short: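 TGFB1 transcript measured by qRT-PCR with normalisation to three housekeeping genes (ACTB, GAPDH, POLR2A); human HepaRG line treated in duplicate for 48 hr with an 8-point series topping at 100 uM, 0.5% DMSO vehicle, bidirectionally fitted.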

[16] = read-out: Tumor necrosis factor receptor 1 (TNFRSF1A), TNFRSF1A (gene 7132); test: LTEA_HepaRG_TNFRSF1A: Life Technologies and Expression Analysis (LTEA) Assay for Tumor necrosis factor receptor 1 (TNFRSF1A) using HepaRG (AID 2283535)
In short: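 mRNA measured by qRT-PCR (TaqMan, Fluidigm arrays) against ACTB/GAPDH/POLR2A housekeepers after 48 h chemical exposure of HepaRG cells. Top concentration 100 uM, half-log 8-point series, duplicates; vehicle 0.5% DMSO, both fit directions.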

[17] = read-out: Thyroid Hormone Responsive (THRSP), THRSP (gene 7069); test: LTEA_HepaRG_THRSP: Life Technologies and Expression Analysis (LTEA) Assay for Thyroid Hormone Responsive (THRSP) using HepaRG (AID 2283536)
In short: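 qRT-PCR read-out (Fluidigm TaqMan), housekeeping-normalized (ACTB/GAPDH/POLR2A). HepaRG, 48 h chemical exposure, 8-pt half-log series from 100 uM in 0.5% DMSO, duplicates. Bidirectional curve fit vs 0.5% DMSO baseline.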

[18] = read-out: Cellular tumor antigen p53 (Homo sapiens) (UniProt P04637); test: LTEA_HepaRG_TP53: Life Technologies and Expression Analysis (LTEA) Assay for Tumor Protein P53 (TP53) using HepaRG (AID 2283537)
In short: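 HepaRG, 48 h exposure, top 100 uM, half-log 8-point, 0.5% DMSO vehicle, duplicates. Read: TP53 mRNA by TaqMan qRT-PCR, normalised to ACTB/GAPDH/POLR2A; bidirectional fit vs DMSO.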

[19] = read-out: TIMP1, TIMP1 (gene 7076); test: LTEA_HepaRG_TIMP1: Life Technologies and Expression Analysis (LTEA) Assay for TIMP1 using HepaRG (AID 2283534)
In short: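 Bidirectional change in TIMP1 transcript versus 0.5% DMSO, measured by TaqMan qRT-PCR with three housekeeping genes for normalization. HepaRG human liver cells dosed 48 h in duplicate, top concentration 100 uM with half-log dilutions.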

[20] = read-out: Signal transducer and activator of transcription 3 (Homo sapiens) (UniProt P40763); test: LTEA_HepaRG_STAT3: Life Technologies and Expression Analysis (LTEA) Assay for Signal transducer and activator of transcription (STAT3) using HepaRG (AID 2283529)
In short: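 HepaRG, 48 h exposure, 8-pt half-log series (top 100 uM), 0.5% DMSO vehicle, duplicates. Readout: STAT3 transcript by Fluidigm qRT-PCR, housekeeping-normalized; bidirectional fit vs DMSO baseline.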

Measured: AC50

Nuclear factor NF-kappa-B p105 subunit (Homo sapiens), sequence (P19838 whole entry, looked up): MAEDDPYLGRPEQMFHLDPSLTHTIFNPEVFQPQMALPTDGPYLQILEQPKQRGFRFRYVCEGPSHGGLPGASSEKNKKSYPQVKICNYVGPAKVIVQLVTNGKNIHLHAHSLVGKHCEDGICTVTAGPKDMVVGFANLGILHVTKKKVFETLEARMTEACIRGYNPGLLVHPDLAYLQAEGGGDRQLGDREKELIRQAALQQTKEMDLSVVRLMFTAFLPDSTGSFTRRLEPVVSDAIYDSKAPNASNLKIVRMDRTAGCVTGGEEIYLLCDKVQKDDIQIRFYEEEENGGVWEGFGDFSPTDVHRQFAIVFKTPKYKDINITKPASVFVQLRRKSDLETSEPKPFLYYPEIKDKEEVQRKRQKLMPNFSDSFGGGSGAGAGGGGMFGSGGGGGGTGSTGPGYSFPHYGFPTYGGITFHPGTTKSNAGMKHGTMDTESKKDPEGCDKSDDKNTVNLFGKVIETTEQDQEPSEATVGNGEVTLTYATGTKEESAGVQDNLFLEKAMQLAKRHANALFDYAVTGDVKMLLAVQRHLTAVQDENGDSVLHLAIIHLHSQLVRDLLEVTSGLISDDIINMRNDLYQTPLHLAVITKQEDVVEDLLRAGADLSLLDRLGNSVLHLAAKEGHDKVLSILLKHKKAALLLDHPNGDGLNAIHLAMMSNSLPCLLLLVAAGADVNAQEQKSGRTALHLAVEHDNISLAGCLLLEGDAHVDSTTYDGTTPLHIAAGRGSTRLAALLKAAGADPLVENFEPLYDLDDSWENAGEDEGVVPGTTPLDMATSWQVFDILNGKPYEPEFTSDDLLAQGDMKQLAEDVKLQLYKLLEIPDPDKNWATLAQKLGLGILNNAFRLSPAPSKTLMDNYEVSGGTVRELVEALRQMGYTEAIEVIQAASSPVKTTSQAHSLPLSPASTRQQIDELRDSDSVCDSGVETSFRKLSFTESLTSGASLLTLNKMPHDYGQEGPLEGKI
Nuclear factor erythroid 2-related factor 2 (Homo sapiens), sequence (Q16236 whole entry, looked up): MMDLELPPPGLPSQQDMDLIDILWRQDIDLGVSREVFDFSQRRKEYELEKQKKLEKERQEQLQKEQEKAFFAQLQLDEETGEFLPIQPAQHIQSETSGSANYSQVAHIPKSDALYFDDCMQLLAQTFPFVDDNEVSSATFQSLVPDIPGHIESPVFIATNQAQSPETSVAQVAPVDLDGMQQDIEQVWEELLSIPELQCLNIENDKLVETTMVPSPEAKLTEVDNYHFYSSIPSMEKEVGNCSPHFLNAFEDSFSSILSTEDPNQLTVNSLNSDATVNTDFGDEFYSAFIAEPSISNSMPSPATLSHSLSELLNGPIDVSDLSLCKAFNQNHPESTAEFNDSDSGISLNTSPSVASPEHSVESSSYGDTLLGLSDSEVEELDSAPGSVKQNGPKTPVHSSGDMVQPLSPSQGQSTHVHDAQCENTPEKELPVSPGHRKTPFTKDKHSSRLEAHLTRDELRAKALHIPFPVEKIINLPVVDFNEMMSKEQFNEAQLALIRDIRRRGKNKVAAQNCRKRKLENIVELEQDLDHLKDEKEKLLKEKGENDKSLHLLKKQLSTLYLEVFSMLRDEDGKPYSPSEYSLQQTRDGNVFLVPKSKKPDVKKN
Cellular tumor antigen p53 (Homo sapiens), sequence (P04637 whole entry, looked up): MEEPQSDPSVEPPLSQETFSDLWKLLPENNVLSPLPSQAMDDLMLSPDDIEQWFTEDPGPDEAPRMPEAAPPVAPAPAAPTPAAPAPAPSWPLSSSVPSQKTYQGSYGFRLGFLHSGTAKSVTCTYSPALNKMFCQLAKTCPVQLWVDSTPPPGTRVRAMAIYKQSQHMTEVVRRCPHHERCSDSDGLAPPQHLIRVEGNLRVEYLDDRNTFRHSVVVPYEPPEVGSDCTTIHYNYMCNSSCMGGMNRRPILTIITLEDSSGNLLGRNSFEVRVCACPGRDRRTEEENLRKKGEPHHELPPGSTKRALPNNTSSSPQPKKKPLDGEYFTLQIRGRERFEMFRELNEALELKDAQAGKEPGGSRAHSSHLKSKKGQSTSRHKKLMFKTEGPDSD
Signal transducer and activator of transcription 3 (Homo sapiens), sequence (P40763 whole entry, looked up): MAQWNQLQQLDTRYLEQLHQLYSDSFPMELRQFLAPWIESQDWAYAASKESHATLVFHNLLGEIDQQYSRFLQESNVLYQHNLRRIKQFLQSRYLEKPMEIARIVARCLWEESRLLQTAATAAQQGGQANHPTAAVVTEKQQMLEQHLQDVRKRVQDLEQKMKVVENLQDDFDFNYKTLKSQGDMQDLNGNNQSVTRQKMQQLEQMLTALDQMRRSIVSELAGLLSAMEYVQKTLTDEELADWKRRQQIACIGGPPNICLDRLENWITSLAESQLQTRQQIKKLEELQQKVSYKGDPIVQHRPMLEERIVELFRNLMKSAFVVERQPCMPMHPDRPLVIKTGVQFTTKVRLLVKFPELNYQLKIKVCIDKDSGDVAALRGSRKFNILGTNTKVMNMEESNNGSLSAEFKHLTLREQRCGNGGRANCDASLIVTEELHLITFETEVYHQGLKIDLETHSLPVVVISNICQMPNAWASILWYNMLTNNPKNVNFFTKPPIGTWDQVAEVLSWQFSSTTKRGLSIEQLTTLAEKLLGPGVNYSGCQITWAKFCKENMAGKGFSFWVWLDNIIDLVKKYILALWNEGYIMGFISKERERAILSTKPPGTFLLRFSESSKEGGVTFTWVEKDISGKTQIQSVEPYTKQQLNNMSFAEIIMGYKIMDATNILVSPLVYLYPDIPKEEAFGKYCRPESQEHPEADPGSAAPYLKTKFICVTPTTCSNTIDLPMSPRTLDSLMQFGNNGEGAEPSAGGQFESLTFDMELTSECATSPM

c1ccc2c(c1)Cc1ccccc1-2
inactive: [1] | [2] | [3] | [4] | [5] | [6] | [7] | [8] | [9] | [10] | [11] | [12] | [13] | [14] | [15] | [16] | [17] | [18]

OCCC(F)(F)C(F)(F)C(F)(F)C(F)(F)C(F)(F)C(F)(F)C(F)(F)C(F)(F)F
inactive: [1] | [2] | [3] | [4] | [5] | [6] | [7] | [8] | [9] | [10] | [11] | [12] | [13] | [14] | [15] | [19] | [16] | [17] | [18]

CC(O)CO (stereo not given)
inactive: [1] | [2] | [3] | [4] | [5] | [6] | [7] | [8] | [9] | [10] | [11] | [12] | [13] | [14] | [15] | [19] | [16] | [17] | [18]

Cc1oc(-c2ccccc2)nc1CCOc1ccc(C[C@H](Nc2ccccc2C(=O)c2ccccc2)C(=O)O)cc1
inactive: [4] | [19]
active: [1] 12.5 µM | [2] 50 µM | [3] 20.8 µM | [5] 29.1 µM | [6] 23 µM | [7] 50 µM | [8] 0.338 µM | [9] 29.6 µM | [10] 11.9 µM | [11] 26.1 µM | [12] 23.4 µM | [13] 23.4 µM | [14] 0.0617 µM | [15] 31.3 µM | [16] 26.7 µM | [17] 24 µM | [18] 86.1 µM

CC[C@H](c1ccc(O)cc1)[C@@H](CC)c1ccc(O)cc1
inactive: [1] | [2] | [3] | [4] | [6] | [14] | [17]
active: [5] 82.8 µM | [7] 71.4 µM | [8] 80.4 µM | [9] 81.8 µM | [10] 78.8 µM | [11] 79.4 µM | [12] 92.8 µM | [13] 79.7 µM | [15] 79.5 µM | [16] 93.4 µM | [18] 80.1 µM

CCc1ccc(CCOc2ccc(CC3SC(=O)NC3=O)cc2)nc1 (stereo not given)
inactive: [2] | [4] | [6] | [9] | [11] | [20] | [15] | [16]
active: [1] 80.8 µM | [3] 14.2 µM | [5] 50 µM | [7] 66.6 µM | [8] 11.6 µM | [10] 50 µM | [12] 67.5 µM | [13] 81.1 µM | [14] 24 µM | [17] 83.8 µM | [18] 80.4 µM

CCOC(=O)CC(O)(CC(=O)OCC)C(=O)OCC
inactive: [1] | [2] | [3] | [4] | [5] | [6] | [7] | [8] | [9] | [10] | [11] | [12] | [13] | [14] | [19] | [16] | [17] | [18]
